ELG1 repair inh: qHTS screen for small molecules that inhibit ELG1-dependent DNA repair in human embryonic kidney (HEK293T) cells expressing luciferase-tagged ELG1; HEK293T ELG1-luciferase reporter, luminescence, 16 h; DNA damage induced by 5-fluorouridine; Potency, µM (series often up to 46.1 µM), for the others: top-dose activity change, negative = inhibition, hits mostly inhibitors; actives 2.3% (n = 330,000); AID 504467, 2011; further: potency means the concentration at half of the fitted maximal effect; nearly all actives have a fitted effect of over 55% in size
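5-Fluorouridine DNA damage + compound/DMSO, 2,000 cells/well, 16 h, 37 °C/5% CO2. ONE-Glo, 30 min RT, luminescence. Readout = decrease in reporter signal.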
IL-1B inflam inh: qHTS for Inhibitors of Inflammasome Signaling: IL-1-beta AlphaLISA Primary Screen; AID 743279, 2014; THP-1 LPS/ATP IL-1B secretion, AlphaLISA, 16 h; hits give low values; activity change, % at 57.5 µM; actives 4.7% (n = 360,000); in the data active means activity change below about -50%; inconclusive means mostly about -30% to -49%
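THP-1 cells pretreated 1 hr with compounds (up to 57.5 uM final), then stimulated with LPS (250 ng/mL final) plus ATP (1.25 mM final); secreted IL-1B measured by AlphaLISA after 16 hr, decreased signal indicating inhibition.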
HT1080 IDH1KD tx: qHTS for induction of synthetic lethality in tumor cells producing 2HG: qHTS for the HT-1080-IDH1KD cell line; HT-1080 IDH1 knockdown viability, ATP luminescence, 48 h; Potency, µM (titrated, usually from 46.1 µM), without a hit: at the top dose activity, negative = toxicity, actives largely listed as cytotoxic; actives 2% (n = 360,000);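 further: potency means the concentration at half of the fitted maximal effect; 0% = DMSO wells and -100% = cell-free medium wells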
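IDH1KD HT-1080 cells, 750/well, RPMI + 5% FBS; compound pinned after 2 h settling; 48 h, 37 °C; CellTiter-Glo luminescence; % activity normalised to DMSO and no-cell wells; curves fitted, classed by r2 and efficacy.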
HT1080-NT tox: qHTS for induction of synthetic lethality in tumor cells producing 2HG: qHTS for the HT-1080-NT fibrosarcoma cell line | Potency, µM (highest dose often 46.1 µM), for inactives: at the highest dose activity, negative = less viability, usual class: cytotoxic | AID 686970, 2013 | actives 1.6% (n = 360,000) | HT-1080-NT fibrosarcoma viability, CellTiter-Glo ATP luminescence, 48 h;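 further: NT is the 2HG producing partner of a matched IDH1 knockdown line; potency means the concentration at half of the fitted maximal effect; 0% = DMSO-treated cells and -100% = media-only wells without cells; nearly all actives have a fitted effect of over 55% in size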
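A 48-hour cytotoxicity screen used HT-1080-NT cells plated 2 hours before compound delivery. ATP-based CellTiter-Glo luminescence measured viability, normalized to DMSO and no-cell controls.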
DT40 TDP1 no CPT: qHTS for Inhibitors of human tyrosyl-DNA phosphodiesterase 1 (TDP1): qHTS in cells in absence of CPT; DT40 Tdp1-/- hTDP1 cells, no CPT, ATP luminescence, 48 h; Potency, µM (doses to about 46.2 µM), for inactives: at the top dose activity change, negative = growth inhibition, usual class: inhibitors; actives 15% (n = 420,000); further: potency means the concentration at half of the fitted maximal effect; nearly all actives have a fitted effect of over 55% in size
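Compound effects on proliferation are scored in DT40 Tdp1-/-;hTDP1 cells in the absence of CPT. ATP levels (CellTiter-Glo luminescence) are recorded after a ≥48 hr, 37 °C incubation.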
TDP1 cell CPT: qHTS for Inhibitors of human tyrosyl-DNA phosphodiesterase 1 (TDP1): qHTS in cells in presence of CPT. chicken DT40 Tdp1-/-;hTDP1 cells + 20 nM CPT, ATP luminescence, 48 h. Potency, µM (highest dose often 46.2 µM), for inactives: at the highest dose activity change, negative = growth inhibition, most hits filed as inhibitors. actives 12% (n = 420,000). AID 686979, 2013; further: potency means the concentration at half of the fitted maximal effect; nearly all actives have a fitted effect of over 55% in size
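Chicken DT40 Tdp1-/- cells complemented with human TDP1, 400 cells/well, exposed to compounds plus 20 nM camptothecin for at least 48 h at 37 C; viability read as ATP content by CellTiter-Glo luminescence.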
Numbers without * were called inactive; ? = inconclusive; nt = no result shown; [ ] = another dose, or the depositor's remark. Most compounds without a hit are left out; they make up all but 19% or so of the library. Unless noted, the call rests on the fitted dose curve; in most records, active means well fitted curve in the direction sought with a large enough effect; inconclusive means small, poorly fitted or top-dose-only effect, or another doubt; inactive means no such curve, though single readings can be large; an effect the other way counts as inactive or inconclusive. Unless noted, on the % scale 0 is the no-effect control and ±100 the full control effect.

SMILES	ELG1 repair inh	IL-1B inflam inh	HT1080 IDH1KD tx	HT1080-NT tox	DT40 TDP1 no CPT	TDP1 cell CPT
C[C@@]12C(=O)Nc3cc(F)c(F)cc3C(=O)N1[C@H]1c3cc(Cl)ccc3OC[C@@H]1[C@@H]2c1ccccc1	?	-21.7	?	?	?	?
CCOC(=O)N1CCN(Cc2nc3cc(NC(=O)C(C)C)ccc3n2C)CC1	4.2%	21.3	22.1%	23.2%	-12.2%	-1.9%
COc1ccc(CCNC(=O)CN(C)S(=O)(=O)c2cccs2)cc1	-7.7%	-9.6	28.0%	5.1%	-21.8%	3.2%
CCc1nc2cc(C(=O)NC3CCOC(C)(C)C3)cc(NC(=O)c3ccccc3OC)c2n1C (configuration not stated)	nt	nt	nt	nt	-22.5%	7.0%
Cc1ccc(S(=O)(=O)N2CCN(C(=O)Cn3c(=O)cnc4ccccc43)CC2)cc1	-4.6%	-9.6	10.6%	-0.6%	-17.1%	?
CCOCCCNC(=S)N1CCC(C(=O)c2ccc(C)cc2)CC1	-7.4%	-11.7	-2.2%	-1.1%	?	18.4µM*
COCCNC(=O)c1cc2sc3ccccc3c2s1	?	11.5	-3.8%	-3.2%	-26.2%	2.8%
CCC1CCCCN1C(=O)CSc1nc2ccsc2c(=O)n1Cc1ccccc1 (configuration not stated)	?	-10.1	-16.8%	-9.9%	9.2µM*	20.6µM*
COc1ccc([C@H]2C[C@H](n3cc(-c4ccc(F)cc4)nn3)[C@@H](O)CN2C(=O)C2CCCCC2)cc1	nt	-6.8	-15.0%	-16.8%	18.4µM*	?
O=C(COC(=O)c1ccccc1NC(=O)c1ccccc1)c1ccc([N+](=O)[O-])cc1	28.6%	5.8	-5.9%	2.2%	?	23.1µM*
Cc1ccc(NC(=S)NCCc2ccccc2)c(C)c1	-4.8%	-22.8	4.6%	14.4%	?	?
COc1cc(/C=N/NC(=O)C2COc3ccccc3O2)ccc1O (configuration not stated)	-3.2%	-8.6	-1.1%	-2.6%	-17.7%	-10.7%
Cc1cc(C(=O)OCC(=O)NC2CCCC2)c2ccccc2n1	-2.2%	3.8	-4.7%	-10.3%	9.6%	2.4%
O=C(CSc1nc2cc(C(=O)NC3CCCC3)ccc2c(=O)n1CC1CCCO1)c1cccc(Cl)c1 (configuration not stated)	nt	nt	nt	nt	23.1µM*	20.6µM*
Cc1cccc[n+]1CC(=O)c1ccc([N+](=O)[O-])cc1	nt	18.0	16.9%	25.9%	16.4µM*	20.6µM*
CCn1nc(C)c(/C=N/NC(=O)Cn2nccc2C)c1C	?	21.6	7.0%	13.5%	-0.7%	-15.6%
O=C(NCc1ccccc1)C(=O)Nc1c2c(nn1-c1ccccc1)CSC2	nt	nt	nt	nt	18.4µM*	16.4µM*
COc1ccc(C)cc1NC(=O)Nc1ccncc1	-3.6%	-21.2	-0.3%	-9.4%	4.0%	-18.7%
Cc1cccc(C)c1-n1nnnc1C(c1ccnc2ccccc12)N(C)Cc1ccc(Cl)c(Cl)c1 (configuration not stated)	nt	38.6	19.0%	20.3%	?	-3.9%
CCOc1cc(C(=S)N2CCCC2)ccc1OC	-4.6%	5.1	7.3%	12.0%	7.9%	12.6%
COc1cc(OC)c(OC)cc1CN1CCC(n2cc(C(=O)N3CCCCC3)nn2)CC1	nt	nt	nt	nt	-7.9%	8.3%[9.04 µM]
CC(=O)c1ccc(-c2cnc3c(NC=O)cc(-c4ccccc4Oc4ccccc4)cn23)cc1	nt	-15.1	?	?	20.6µM*	?
COc1ccc(S(=O)(=O)N(Cc2nc(-c3cccc(C)c3)no2)C2CCCCC2)cc1	nt	nt	nt	nt	?	14.6µM*
CSc1nccc(N2CCN(c3ccc(F)cc3)CC2)n1	1.3%	-8.2	-29.9%	-6.9%	?	13µM*
c1ccc2c(N3CCOCC3)c3c(nc2c1)CCC3	-16.3%	41.9	-4.8%	0.0%	-3.7%	-13.5%
SMILES	ELG1 repair inh	IL-1B inflam inh	HT1080 IDH1KD tx	HT1080-NT tox	DT40 TDP1 no CPT	TDP1 cell CPT
COc1ccc(C(=O)N2CCC(C(=O)N3CCN(c4ccc(OC)cc4)CC3)CC2)cc1	-11.3%	16.2	8.5%	17.9%	?	?
CCCc1nc2ccc(NC(=O)NCCC(=O)OCC)cc2c(=O)n1Cc1ccc(Cl)cc1	20.6µM*	-25.0	-3.2%	-11.2%	?	?
CCOc1ccc(OCC)c(NC(=O)CN(C)S(=O)(=O)c2ccc3nc(C)sc3c2)c1	?	-50.4*	3.2%	6.7%	?	?
CC(OC(=O)C1CCCCC1)C(=O)Nc1cccc([N+](=O)[O-])c1 (configuration not stated)	-9.5%	21.5	0.5%	-0.7%[9.24 µM]	-4.6%	?
CC1(C(=O)Nc2cccc(Oc3ccccc3)c2)CCN1Cc1ccccc1OC(F)F (configuration not stated)	nt	-12.7	-18.3%	-24.7%	?	?
CCCCn1c(SCC(=O)N2CCN(c3ccccc3)CC2)nc2ccsc2c1=O	?	-22.8	?	?	?	11.6µM*
CCC1C(=O)CC(c2ccccc2)NC1c1ccccc1 (configuration not stated)	4.1%	-9.6	-9.4%	-0.9%	-35.2%	-1.0%
CC(C)CC(=O)NC(NC(=S)Nc1sc2c(c1C#N)CCCC2)C(Cl)(Cl)Cl (configuration not stated)	-0.6%	23.9	?	?	?	16.4µM*
O=c1oc2ccc(F)cc2cc1-c1nc(-c2cccs2)no1	nt	nt	nt	nt	-13.7%	-19.8%
O=C(O)C(=O)Nc1nc(-c2ccc3c(c2)OCCO3)cs1	?	-9.6	9.6%	-1.7%	-4.0%	-4.3%
O=C(c1ccc(-c2ccc([N+](=O)[O-])cc2)o1)N1CCCC(C(F)(F)F)C1 (configuration not stated)	-26.2%	-52.7*	-1.2%	-3.4%	?	?
Cc1nn(C)c2c1c(-c1ccccc1)cc(=O)n2Cc1ccc(Cl)cc1	nt	nt	nt	nt	-8.7%	2.1%
COc1ccccc1C(=O)COC(=O)c1ccc(N(C)C)cc1	?	-10.8	-2.3%	-0.1%	18.4µM*	?
